This excerpt belongs to a sample that is enriched for hits.
ST2 inh – inhibitors of human ST2 (IL1RL1) binding to IL-33; Q01638; AlphaLISA ST2-Fc/biotin-IL-33 interaction, 1 h; inhibition, % for hits at 17 µM; 78,000 tested, 2.3% active; in the data active means inhibition above about 30%
Target sequence (Q01638 whole entry, looked up): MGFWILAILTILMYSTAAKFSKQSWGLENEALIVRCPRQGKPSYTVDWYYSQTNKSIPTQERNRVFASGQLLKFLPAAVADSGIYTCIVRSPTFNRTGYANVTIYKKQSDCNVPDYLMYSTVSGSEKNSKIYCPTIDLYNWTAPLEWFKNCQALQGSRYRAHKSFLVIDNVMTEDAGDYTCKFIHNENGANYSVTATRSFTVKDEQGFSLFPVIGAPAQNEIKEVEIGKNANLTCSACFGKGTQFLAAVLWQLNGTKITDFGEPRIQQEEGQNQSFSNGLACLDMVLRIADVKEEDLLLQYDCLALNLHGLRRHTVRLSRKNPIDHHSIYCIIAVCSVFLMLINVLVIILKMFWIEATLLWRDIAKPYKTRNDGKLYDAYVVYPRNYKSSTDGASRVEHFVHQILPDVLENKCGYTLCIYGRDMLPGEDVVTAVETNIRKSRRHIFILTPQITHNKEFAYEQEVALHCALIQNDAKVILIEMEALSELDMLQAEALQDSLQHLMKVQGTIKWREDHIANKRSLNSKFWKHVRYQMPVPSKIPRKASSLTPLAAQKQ
* = called active by the depositor; i = inactive; ! = not confirmed by another sample.

SMILES	ST2 inh
COc1ccc2c(c1)CN(c1ccc(C(=O)O)cc1)CO2	i
Cc1nc(-c2ccc(C(N)=O)cc2)cs1	i
Nc1ccc2nc3c(=O)[nH]c(=O)[nH]c3nc2c1	53%*
Cc1cc(C=C2C(=O)N(C)C(=O)N(C)C2=O)c(C)n1-c1ccc(Cl)c(Cl)c1	i
Cc1ccc2[nH]c(C)c(CN(C)C3CCCCC3)c(=O)c2c1	i
CCn1c(C(=O)O)c(CC(=O)N2CCN(c3ccccc3)CC2)c2ccccc21	i
Cc1cc(F)c(F)c(C(=O)n2cncn2)c1F	i
Cc1cccc(NC(=O)CSc2nc(-c3cccs3)cc(C(F)(F)F)c2C#N)n1	i
CC1CCN(Cc2cc([N+](=O)[O-])c(O)c3ncccc23)CC1	i
COCCNC(=O)c1cc2cc3ccc(C)cc3nc2s1	i
Cc1cc([N+](=O)[O-])c(C)cc1-c1ccc(/C=C(\C#N)c2nc3ccccc3[nH]2)o1	38%*
COc1ccc(CCC(=O)NCCc2cccc(Cl)c2)cc1	i
COc1ccc(S(=O)(=O)Nc2cc(C)cc(C)c2)cc1	i
O=C1CCCN1c1ccccc1O	i
OCc1ccc(CN2C[C@H](O)C[C@H]2c2nc(-c3ccc4c(c3)OCO4)no2)o1	i
COc1ccc(N(CC(=O)Nc2ccc(Br)cc2)S(C)(=O)=O)cc1Cl	i
CCOc1ccc(-c2csc(-c3cc4cccc(OC)c4oc3=O)n2)cc1	i
CCCCc1ncc(CN2CCN(Cc3ccc(OCC)cc3)C(CCO)C2)[nH]1 (stereo not drawn)	i
COc1cccc(OCCCCN2CCCCCC2)c1	i
Oc1oc(-c2ccccc2)nc1C=Nc1ccc(Br)cn1	i
C[C@@H]1O[C@@H](O[C@H]2C(=O)c3c(O)cc(O)cc3O[C@@H]2c2ccc(O)c(O)c2)[C@H](O)[C@H](O)[C@H]1O	i
Cc1ccc(C(NC(=O)Cc2ccccn2)c2cccnc2)cc1C (stereo not drawn)	i
COc1ccc(-n2c(CN)n[nH]c2=O)cc1Cl	i
Cc1cc(C(=O)NC2C3CC4CC(C3)CC2C4)ccc1[N+](=O)[O-] (stereo not drawn)	i
N#Cc1ccccc1-c1nc2c3c(c(N)ccc3n1)C(=O)c1ccccc1-2	42%*
SMILES	ST2 inh
Oc1cccc2ccc(/C=C/c3cc4c(cc3Br)OCO4)nc12	32%*
COCCc1nc2ccc(C(=O)N3CCN(c4nc(C)cnc4C)CC3)cc2o1	i
CC(C)c1ccc2sc3ccccc3c(=O)c2c1	i
COc1ccc(OC)c(-n2c(=O)[nH]c3cc(C(=O)O)ccc3c2=O)c1	i
O=C(Nc1ccccc1I)c1cc([N+](=O)[O-])ccc1Cl	i
COC(=O)[C@H](Cc1ccc(OC)cc1)NC(=O)[C@H]1CN(C(=O)Nc2ccccc2)CCN1C(=O)NC1CCCCC1	i
Cc1ccc(N=Cc2nc(-c3ccc(Br)cc3)oc2O)c(C)c1	i
COc1ccc(-c2nc3sccn3c2Nc2ccc3c(c2)OCO3)cc1	30%*
COCCn1c(CNS(=O)(=O)c2ccc(F)c(Cl)c2)nc2cccnc21	i
O=C1NC(=Nc2ccccc2)SC1Cc1cccc([N+](=O)[O-])c1 (stereo not drawn)	i
O=C(NC[C@H]1O[C@@H](CO)[C@@H](O)[C@H]1N1CCN(c2cccc(C(F)(F)F)c2)CC1)c1cccc(F)c1	i
COc1cccc(Nc2cc(C)nc3ccc(Cl)cc23)c1	i
O=C1C2CCCN2C(c2ccc(Cl)cc2Cl)N1c1nccs1 (stereo not drawn)	i
Cc1ccc(-n2c(SCC(=O)NCCc3ccccc3)nc3c(c2=O)SCC3)cc1	31%*
O=C(Cn1nc(-c2ccccc2)ccc1=O)NCCCN1CCC(Cc2ccccc2)CC1	53%*
O=[N+]([O-])c1ccc(-c2nc(NCc3cccnc3)c3ccccc3n2)cc1	96%*!
Cc1cccc(C2=N/C(=C\C=C\c3ccccc3)C(=O)O2)c1	37%*
Cc1cc(NC(=O)CS(=O)(=O)c2cn(Cc3ccc(Cl)cc3)c3ccccc23)no1	i
Cn1c(=O)c2c(SCC(=O)NCCc3ccccc3)nc(-c3cccs3)nc2n(C)c1=O	i
Oc1c(Br)cc(C=Nc2ccc(N3CCOCC3)cc2)c(O)c1Br	52%*
CC1(c2ccc(Cl)cc2)CC(C)(C)N(C(=O)CSC#N)c2ccccc21 (stereo not drawn)	i
CCNC(=O)N1CC[C@H]2CC(=O)N(CCN3CCNC3=O)CC[C@H]2C1	i
COc1ccc(NS(=O)(=O)c2cc(Cl)ccc2Cl)cc1Cl	i
COc1ccccc1NS(=O)(=O)c1cc([N+](=O)[O-])ccc1C	i
CCOc1ccc2nc(N3CCOCC3)sc2c1	i
SMILES	ST2 inh
CCOc1ccccc1NC(=O)Cc1ccc(F)cc1	i
CN(Cc1ccccc1)C(=O)CCN1C(=O)c2ccccc2C1=O	i
Cc1ccc(-n2c(SCC(=O)Nc3ccccc3F)nc3c(c2=O)SCC3)cc1	32%*
CCCc1nc(C)cc(-c2cc(N)nc3[nH]ccc23)n1	i
Cn1cc(/C=C2\C(=O)NN(c3ccccc3)C2=O)c2ccccc21	i
CC1=C(CN2CCOCC2)C(=O)N(c2ccccn2)C1c1ccc(Cl)cc1 (stereo not drawn)	i
Cc1ccccc1C(=O)Oc1ccc2oc(C)c(C(=O)OC(C)C)c2c1	i
Cc1cc(-c2cccs2)n[nH]1	i
O=c1c2sccc2n(Cc2ccccc2)c(=O)n1-c1cc(F)ccc1F	i
CCOC(=O)c1sc(N=CN(C)C)nc1C	i
CCOc1ccccc1NC(=O)c1cc2cc3ccc(OC)cc3nc2o1	i
O=C(O)CCC(=O)N1N=C(c2ccccc2)CC1c1ccc(Cl)cc1 (stereo not drawn)	i
Fc1ccccc1CN1CCN(c2ccccn2)CC1	i
COc1ccc(-c2noc(CN3CCC(c4ccccc4Cl)C3)n2)c(OC)c1OC (stereo not drawn)	i
Cc1ccc(-n2c(C)nc3c(cnn3-c3ccc(F)cc3)c2=O)cc1	i
Cc1cccc(C(=O)Nc2ccc(NC(=O)c3ccc(C)c([N+](=O)[O-])c3)cc2)c1	32%*
COc1cc(C(=O)Nc2ccccc2Oc2ccccc2)cc(OC)c1OC	i
NC(=O)Cn1c(=O)n(-c2ccc(CC(=O)NCc3ccco3)cc2)c(=O)c2sccc21	i
CC(Oc1ccc(F)cc1)c1nc(-c2nonc2N)no1 (stereo not drawn)	i
Cc1ccc2nc(-c3cc(N=Cc4cccc([N+](=O)[O-])c4O)ccc3O)[nH]c2c1	36%*
CN(C)C1CCN(C(=O)CC(=O)Nc2ccc(F)c(Cl)c2)C1 (stereo not drawn)	i
CC(=O)N(c1ccc2oc3c(c2c1)CCCC3)S(=O)(=O)c1cc([N+](=O)[O-])ccc1C	i
CCn1cc(C=C2C(=O)OC(C)(C(C)(C)C)OC2=O)c2ccccc21 (stereo not drawn)	44%*
Cc1cc(C(=O)NC(C)c2ccccc2)no1 (stereo not drawn)	i
CCN(CC)c1ccc(C2C3=C(CC(C)(C)CC3=O)Nc3nc(SC)[nH]c(=O)c32)cc1 (stereo not drawn)	i

Assay outcomes deposited in PubChem by Paczesny and Yang Labs, IUPUI and University of Michigan.
